# Shiga inhibitor: blocks Shiga toxin action in Vero cells; Vero cells, Shiga toxin protein synthesis inhibition reporter; 9.2% of 290,000 active; inhibition, % at 38.7 µM; AID 2315; in the data active = inhibition mostly above about 28%, no sharp cut-off; inactive = mostly below about 43%; note: 0% is about no effect
# Giardia FBPA inh: inhibitors of Giardia lamblia fructose-1,6-bisphosphate aldolase | A8B2U2 | purified Giardia FBPA | Potency, µM (top dose mostly 59.6 µM), inactives show at the top dose activity, negative = inhibition, hits mostly inhibitors | 0.71% of 290,000 active | AID 2451; note: potency is the fitted concentration of half-maximal effect; % is set by controls: 0 for no effect and ±100 for the full control effect; nearly all actives have a fitted effect of over 55% in size
# Target sequence (A8B2U2 whole entry, looked up): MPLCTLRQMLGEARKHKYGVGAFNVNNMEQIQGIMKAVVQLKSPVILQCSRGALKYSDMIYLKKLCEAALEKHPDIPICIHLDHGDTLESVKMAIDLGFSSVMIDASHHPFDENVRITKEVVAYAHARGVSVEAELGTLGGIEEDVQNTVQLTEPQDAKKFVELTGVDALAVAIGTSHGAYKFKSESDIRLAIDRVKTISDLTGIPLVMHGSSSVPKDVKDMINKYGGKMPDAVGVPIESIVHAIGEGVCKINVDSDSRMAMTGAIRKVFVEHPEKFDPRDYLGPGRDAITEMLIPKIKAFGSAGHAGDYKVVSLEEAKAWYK
#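 40 nM FBPA preincubated 10 min at RT with compound (up to 57.5 uM final), then substrate plus GAPDH/TPI/NAD/arsenate coupling and diaphorase/resazurin added. Fluorescence read after 20 min at RT, 525/598 nm.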
# Pf growth 48h: inhibits P. falciparum growth in the first generation, 48 h; Potency, µM (doses to about 28.7 µM), for inactives: top-dose activity change, negative = inhibition, usual class: inhibitors; AID 504832; P. falciparum luciferase growth in erythrocytes, 48 h; 5.9% of 310,000 active; note: potency is the fitted concentration of half-maximal effect; % is set by controls: 0 for no effect and ±100 for the full control effect
#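 Luminescence readout; reporter = integrated firefly luciferase in P. falciparum. RBC culture at 2% hematocrit, 0.1% parasitemia final, 37 C/5% CO2; decreased signal taken as growth inhibition.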
# NS1 function inh: influenza NS1 inhibition | Potency, µM (series often up to 46.1 µM), without a hit: at the highest dose activity, positive = more growth | 0.4% of 270,000 active; calls by dose curve; note: potency is the fitted concentration of half-maximal effect; actives are rising curves; nearly all actives have a fitted effect of over 50% in size
#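 Growth recovery, yeast-based: influenza A NS1 expressed in S. cerevisiae causes slow growth, and suppressors are detected by OD600. The parent strain without NS1 is used as positive control.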
# Pf growth 96h: inhibits malaria parasite growth, 96 h; P. falciparum luciferase reporter growth, 96 h; 6.9% of 320,000 active; Potency, µM (series often up to 28.7 µM), for inactives: at the highest dose activity change, negative = inhibition, usual class: inhibitors; note: potency is the fitted concentration of half-maximal effect; % is set by controls: 0 for no effect and ±100 for the full control effect
#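 Plates of compound plus infected erythrocytes (2% hematocrit, 0.05% parasitemia final) incubate 96 hours, 37 C, 5% CO2. Detection reagent added; reduced luminescence from the parasites' luciferase reporter flags inhibition.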
# CHX counter: affects cycloheximide protein synthesis inhibition readout, counter-screen | cell reporter, cycloheximide protein synthesis inhibition counterscreen | max response, % | 12% of 300,000 active | AID 2314; in the data active = max response mostly above about 13%, no sharp cut-off; inactive = mostly below about 14%; note: read at 38.3 µM for the half of the compounds with a filed dose; 0% is about no effect
# Starred values were filed as active, the others as inactive; ? = inconclusive; nt = not tested or not shown; + = active, no number; [ ] = dose if it differs, or a comment. Most compounds without a hit are left out; they make up all but 21% or so of the library. Unless noted, calls come from the whole dose curve; as a rule, active = well fitted curve in the direction sought with a large enough effect; inconclusive = small, poorly fitted or top-dose-only effect, or another doubt; inactive = no such curve, though single readings can be large; an effect the other way counts as inactive or inconclusive.
SMILES,Shiga inhibitor,Giardia FBPA inh,Pf growth 48h,NS1 function inh,Pf growth 96h,CHX counter
Cc1ccc(NP(=O)(Nc2ccc(C)cc2)Nc2ccc(C)cc2)cc1,6.5,-6.1%,11.7µM*,nt,?,10.4
COC(=O)c1ccc(CSc2nnc(CNC(=O)c3ccc(OC)cc3)o2)o1,-19.9,3.9%,5.5%,-5.6%,?,-1.8
Cc1cccc(NC(=O)c2cc(-c3cc(Cl)ccc3O)n[nH]2)c1,76.1*,17.8%,2.62µM*,1.2%,2.33µM*,37.3*
COC(=O)C1=C(C(=O)OC)[C@@H]2N(C)c3ccccc3[C@@]23C[C@@H](CO)N(C(=O)C2CCC2)C3=N1,nt,3.8%[12.9 µM],nt,nt,nt,nt
COc1cc(/C=C/C(=O)c2ccc3c(c2)OCO3)cc(Cl)c1O,25.0,-8.3%,-23.1%,-48.4%,?,8.2
O=C(CNC1CCCCCC1)Nc1ccccc1N1CCCCC1,-7.9,?,?,-37.3%,?,-4.3
Cc1cccc(NC(=S)N/N=C(\c2ccccc2)C(C)C)c1,54.8*,6.7%,?,-6.2%,38.0%,25.9*
O=C(OCC(=O)N1CCCC1)c1cc(Cl)ccc1[N+](=O)[O-],6.7,2.4%,-9.4%,-0.6%,25.0%,-2.9
NCCCC[C@H](NC(=O)[C@H](Cc1c[nH]c2ccccc12)NC(=O)[C@H](CC(=O)O)NC(=O)[C@H](Cc1cnc[nH]1)NC(=O)[C@H](CO)NC(=O)[C@H](Cc1c[nH]c2ccccc12)NC(=O)[C@H](Cc1cnc[nH]1)NC(=O)[C@@H]1CCC(=O)N1)C(=O)N1CCC[C@H]1C(=O)NCC(N)=O,-8.9,-8.6%,nt,nt,nt,4.9
O=C(CSc1nnnn1-c1ccc2c(c1)OCCO2)c1cccc2c1OCCO2,64.7,5.1%,-0.1%,-2.8%,-18.6%,32.6*
COc1ccc(CC(=O)OCC(=O)Nc2ccc3c(c2)OCO3)cc1,20.5,-1.6%,6.0%,nt,27.6%,1.7
CCOc1cc(C)c(C(C)C)cc1S(=O)(=O)N1CC(C)OC(C)C1 (stereo unspecified),-8.6,2.3%,13.1µM*,-31.7%,nt,-2.0
CC1CCC(=O)N(CCOc2ccccc2)CC1 (stereo unspecified),57.7*,3.4%,97.7%,-11.5%,-33.6%,38.5*
COC(=O)c1ccc(COc2ccc(C=O)cc2OC)o1,4.1,-2.0%,23.1%,9.1%,-3.6%,11.0
CCN(c1ccc(OC)cc1)S(=O)(=O)c1nnc(NC(=O)c2ccc(C)cc2)s1,5.7,nt,14.8%,-2.9%,?,1.3
Cn1c(CCC(=O)Nc2ccc(F)cc2)nc2cc(S(=O)(=O)N3CCOCC3)ccc21,nt,nt,-25.0%,nt,?,nt
c1cncc(-c2nc(N3CCCCCC3)c3ccccc3n2)c1,-11.2,13.1%,0.465µM*,-93.6%,nt,-2.9
O=C(CNCCC1=CCCCC1)Nc1ccccc1N1CCCCC1,-8.3,-25.3%,13.1µM*,-31.7%,11.9%,-5.2
O=C(Nc1ncc(Cc2ccccc2Cl)s1)c1ccc(-c2cccc([N+](=O)[O-])c2)o1,-16.0,8.2%,?,6.9%,37.0%,0.6
CCN(CC(=O)Nc1c(F)cccc1F)C(=O)C1COc2ccccc2O1 (stereo unspecified),nt,nt,36.3%,nt,31.9%,nt
CC(O)CCCCn1c(=O)c2c(ncn2C)n(C)c1=O (stereo unspecified),nt,nt,-3.8%,nt,-3.1%,nt
Cc1cccc2cc3c(N)c(C(=O)N4CCOCC4)sc3nc12,115.2*,?,295.0%,-8.7%,-8.5%,50.5*
C[C@@H](C(=O)Nc1ccc2ccccc2c1)[C@H]1C[C@]1(C)[C@H](N)c1ccccc1,-0.3,-6.6%,nt,nt,nt,-0.2
Cc1c(Cc2ccccc2)c(NCCCO)n2c(nc3ccccc32)c1C#N,3.7,-4.5%,?,-15.5%,-12.5%,4.2
CC(C)(C)OC(=O)N[C@@H](Cc1ccccc1)c1nnc(S(=O)(=O)Cc2cccc(F)c2)o1,32.5,-4.3%,?,-164.9%,?,21.2*
SMILES,Shiga inhibitor,Giardia FBPA inh,Pf growth 48h,NS1 function inh,Pf growth 96h,CHX counter
COC(=O)C1=C(c2ccc(-c3ccccc3)c(F)c2)C[C@@H]2CC[C@H]1N2C(=O)NCCOc1ccc(OC)cc1,nt,nt,7.38µM*,nt,?,nt
Cc1cc(NC(=O)CSc2ccc3nnc(-c4cccc(F)c4)n3n2)no1,-8.5,-12.8%,1.85µM*,-1.0%,?,10.9
CCCCN1C(=N)C(CC)(CC)C(=O)NC1=O,-13.1,-5.2%,7.1%,6.7%,14.7µM*,-2.9
COc1ccc(Cl)cc1S(=O)(=O)N1CCC(C(=O)NCc2ccccn2)CC1,nt,nt,?,nt,-0.8%,nt
CN(C)c1cccc(C(=O)OCC(=O)NC2CCCC2)c1,19.0,11.8%,22.8%,-0.1%,38.8%,19.2
COc1ccc2cc(C(=O)C3CCCN(Cc4cnc(C)s4)C3)ccc2c1 (stereo unspecified),-4.7,-16.0%,?,-5.1%,?,5.3
O=C(O)CCc1nn2c3ccccc3n(Cc3ccccc3F)c2nc1=O,2.2,2.1%,8.6%,nt,0.0%,-0.9
O=C(c1ccc(CNS(=O)(=O)c2ccccc2)cc1)N1CCC2(CC1)OCCO2,87.0,-9.1%,55.0%,-10.1%,8.28µM*,52.0
CN1CCN(c2nc(-c3cccc(C#N)c3)nc3ccccc23)CC1,nt,0.0%,nt,nt,nt,nt
CC(C)=O,nt,nt,-3.7%,nt,7.7%,nt
Cn1cncc1C#Cc1c(C=O)[nH]c2ccccc12,nt,nt,8.28µM*,nt,5.22µM*,nt
CC[N+](CC)(CC)CC[C@](O)(c1ccccc1)C1CCCCC1,nt,-2.2%[21.7 µM],6.42µM*,nt,5.73µM*,nt
Cc1ccc(C)c(S(=O)(=O)N2CCN(c3nc(-c4cccnc4)nc4ccccc34)CC2)c1,nt,nt,3.29µM*,nt,?,nt
O=C(Cc1ccccc1)N1CCN(C/C=C/c2ccccc2)CC1,-2.1,8.7%,-31.5%,4.7%,3.29µM*,1.3
CCN(CC)c1ccc(NC(=O)c2cc(Cl)ccc2OC)cc1,7.1,-5.6%,nt,-13.8%,?,8.3
O=C(O)c1cc(NC(=O)c2cccc(F)c2)cc(NC(=O)c2cccc(F)c2)c1,-10.6,-0.1%,-2.8%,?,3.9%,0.3
CCN(CC)CCN1C(=O)C(=O)/C(=C(/O)c2ccc(OCC(C)C)cc2)C1c1ccncc1 (stereo unspecified),17.5,-2.3%,-11.9%,-14.0%,28.1%,7.0
COc1cccc(-n2c(SCC(=O)N3CCOCC3)nc3c([nH]c4ccccc43)c2=O)c1,nt,nt,nt,6.7%,nt,nt
O=C(c1ccccc1)c1c(O)nc(-c2ccccc2)n(-c2ccccc2)c1=O,77.9*,1.1%,46.3%,3.2%,93.6%,54.0*
O=C(Nc1ccc(S(=O)(=O)N2CCCC2)cc1)C1COc2ccccc2O1 (stereo unspecified),10.2,0.0%,-10.3%,-65.4%,26.3%,0.6
O=C(CC1SC(N2CCCC2)=NC1=O)Nc1ccc(C(=O)N2CCN(c3cccc(Cl)c3)CC2)cc1 (stereo unspecified),nt,nt,8.28µM*,nt,?,nt
Cn1c(C(=O)N[C@@H](C(=O)O)c2ccccc2)cc2cc(F)ccc21,26.4,29.5%,nt,1.3%,47.7%,17.8
[O-]/[N+](=C\c1cccc(Br)c1)c1ccccc1,82.2*,?,81.7%,nt,3.7%,43.9*
Cc1ccc(/C=C2\SC(=S)N(CCCC(=O)Nc3ccccc3C(=O)O)C2=O)cc1,-9.3,nt,18.3%,7.3%,?,0.7
Cc1ccccc1-c1nc(CS(=O)(=O)CC(=O)NCCCN2CC(C)CC(C)C2)c(C)o1 (stereo unspecified),-10.0,9.4%,?,-6.2%,75.0%,-1.3
Fc1ccc(-c2nnn3c2nc(NCc2ccccc2)c2ccccc23)cc1,6.1,1.8%,13.3%,8.2%,12.9%,1.8

# Source: PubChem BioAssay
